# Screening data (PubChem)
# CtBP-E1A inh: blocks the CtBP interaction with E1A; AlphaScreen GST-E1A/His-CtBP binding, 1536-well; hits give low values; 340,000 compounds, 0.49% hits; activity change, % (no concentration beside the values); in the data active means activity change below about -65%; inconclusive means mostly about -30% to -63%; further: on the % scale 0 is the no-effect control and ±100 the full control effect
#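 AlphaScreen with 125 nM GST-E1A and 125 nM His-CtBP (5X stocks) in Tris pH 8.0, 300 mM NaCl, BSA, Tween 20, TCEP. Compounds preincubated 2 h at 37 deg C, then glutathione donor/nickel acceptor beads added for 1 h at 37 deg C in dark.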
# JMJD2A Tudor: blocks the human JMJD2A Tudor domain. AlphaScreen JMJD2A-Tudor / H3K4me3 peptide binding. Potency, µM (series often up to 114 µM), without a hit: at the highest dose activity change, negative = inhibition, hits mostly inhibitors. 390,000 compounds, 4.4% hits. AID 504339; further: potency means the concentration at half of the fitted maximal effect; on the % scale 0 is the no-effect control and ±100 the full control effect; nearly all actives have a fitted effect of over 50% in size
# HP1b chromo inh: blocks HP1-beta chromodomain binding to methylated histone tails | 390,000 compounds, 0.56% hits | Potency, µM (top dose mostly 114 µM), for inactives: at the top dose activity change, negative = inhibition, actives largely listed as inhibitors | AlphaScreen HP1-beta / biotin-H3K9me3 peptide binding; further: potency means the concentration at half of the fitted maximal effect; nearly all actives have a fitted effect of over 70% in size
# Target sequence (P83916 whole entry, looked up): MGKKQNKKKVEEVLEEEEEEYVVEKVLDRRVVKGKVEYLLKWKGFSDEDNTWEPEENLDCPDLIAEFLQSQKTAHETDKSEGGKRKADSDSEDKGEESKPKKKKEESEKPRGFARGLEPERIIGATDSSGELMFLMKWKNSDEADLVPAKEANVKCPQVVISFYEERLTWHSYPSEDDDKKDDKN
#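 HP1-beta protein (50 nM final) preincubated 30 min at room temperature with biotinylated H3(1-18)K9me3 peptide (50 nM) in PBS pH 7.4, 0.01% Tween-20, then compound added for 30 min. AlphaScreen streptavidin donor/nickel chelate acceptor beads (10 ug/mL final), 30 min dark, luminescence read.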
# Six1-Eya2 blk: blocks human Six1 binding to Eya2; AlphaScreen GST-Six1/His-Eya2 binding, biochemical; hits give low values; activity change, % (concentration not given with the values); 360,000 compounds, 0.56% hits; AID 651725; in the data active means activity change below about -65%; inconclusive means mostly about -30% to -63%; further: on the % scale 0 is the no-effect control and ±100 the full control effect
#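 AlphaScreen luminescence read after one hour at 37 °C in darkness. Pin-transferred compounds met GST-Six1 and His-Eya2 protein (5X stock 250 nM/500 nM) plus glutathione donor and Ni-chelate acceptor beads (5X, 50 ug/mL).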
# BAZ2B block: BAZ2B (human) inhibition; Q9UIF8; AlphaScreen BAZ2B-H3K14Ac peptide displacement; Potency, µM (highest dose often 114 µM), for inactives: at the top dose activity change, negative = inhibition, most hits filed as inhibitors; 360,000 compounds, 4.4% hits; AID 504333; further: potency means the concentration at half of the fitted maximal effect; on the % scale 0 is the no-effect control and ±100 the full control effect; nearly all actives have a fitted effect of over 60% in size
#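 Compounds, titrated to a top concentration of 110 uM, were incubated 30 min at room temperature with preformed BAZ2B/acetyl-K14 H3 peptide complex (50 nM each). Proximity signal was measured by AlphaScreen after 20 min with beads.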
# G9a block: G9a (human) methyltransferase inhibition; G9a H3K9 monomethylation, AlphaScreen, 2 h; Q96KQ7; 350,000 compounds, 8.8% hits; AID 504332; Potency, µM (doses to about 102 µM), without a hit: at the top dose activity, negative = inhibition, hits mostly inhibitors; further: potency means the concentration at half of the fitted maximal effect; on the % scale 0 is the no-effect control and ±100 the full control effect; nearly all actives have a fitted effect of over 75% in size
# Target sequence (Q96KQ7 913-1193 limits assumed): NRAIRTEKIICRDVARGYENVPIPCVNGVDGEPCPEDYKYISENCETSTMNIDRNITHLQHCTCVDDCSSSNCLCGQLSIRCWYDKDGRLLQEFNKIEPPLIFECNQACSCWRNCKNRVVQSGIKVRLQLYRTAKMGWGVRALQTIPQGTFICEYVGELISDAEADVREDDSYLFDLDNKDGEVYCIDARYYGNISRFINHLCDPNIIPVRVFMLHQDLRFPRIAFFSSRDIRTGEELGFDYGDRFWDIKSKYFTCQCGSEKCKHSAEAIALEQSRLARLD
#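 Signal arises when biotinylated H3K9 peptide, once monomethylated, bridges streptavidin donor and antibody-captured acceptor beads. Enzyme at 20 nM was preincubated 15 min with test compounds; peptide 500 nM and SAM 20 uM then reacted for 2 h.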
# * marks the source's active call; other numbers are inactive results; ? = inconclusive; nt = not tested or not shown; [ ] = remark or other dose. Shown are actives, neighbours in structure and some others; about 10% of the full set was active somewhere. Unless noted, the call rests on the fitted dose curve; in most records, active means well fitted inhibition curve with a large enough effect; inconclusive means small, poorly fitted or top-dose-only effect; inactive means no such curve, though single readings can be large or run the other way.
SMILES,CtBP-E1A inh,JMJD2A Tudor,HP1b chromo inh,Six1-Eya2 blk,BAZ2B block,G9a block
CN(C)c1ccc(C(=S)N2CCN(Cc3ccccc3)CC2)cc1,nt,56.2µM*,?,?,35.5µM*,8.91µM*
COc1cc2c(cc1OC)n(CC(=O)c1cc(C)ccc1C)c(=O)n1nc(CCn3nc(C)cc3C)nc21,nt,-18.0%,5.4%,nt,-3.8%,9.7%[59 µM]
CCC(c1nnnn1Cc1ccco1)N(CCc1ccccc1)Cc1cc2cc(C)ccc2[nH]c1=O (stereo not drawn),-11.9,-16.2%,10.7%,-16.1,-33.6%,39.8µM*
CCN(CC)C(=O)c1sc2c(c1C)c(=O)n(-c1ccccc1)c(=O)n2CC(=O)N(CC)c1cccc(C)c1,nt,-15.0%,-5.3%,nt,-13.5%,-0.3%[59 µM]
O=C(Nc1cc(S(=O)(=O)N2CCOCC2)ccc1N1CCCC1)c1ccc2c(c1)S(=O)(=O)c1ccccc1C2=O,-17.9,?,3.98µM*,-8.7,?,nt
CC(=O)Nc1ccc(S(=O)(=O)N2CCN(C(C)CCc3ccccc3)CC2)cc1 (stereo not drawn),-8.0,1µM*,?,-9.7,50.1µM*,7.08µM*
O=C(NCCc1c[nH]c2ccccc12)/C(=C/c1ccco1)NC(=O)c1ccco1,5.0,-16.2%,-9.6%,15.3,-24.6%,-2.4%
CCOC(=O)c1cc(-c2ccccc2)n(-c2cccc(C(=O)N(C)c3ccc(C)cc3)c2)c1C,nt,?,-9.7%,nt,?,15.8µM*
COc1cccc([C@@H]2Oc3ccc(OC)cc3C(=O)[C@H]2OC(=O)Nc2cc(OC)c(OC)c(OC)c2)c1,-15.2,?,25.9%,-7.1,-28.7%,?
O=C1NC(=S)N/C1=C\c1ccc(Oc2ccc(C(F)(F)F)cc2[N+](=O)[O-])c(Cl)c1,4.9,3.8%,19.3%,6.3,0.6%,7.6%[12.7 µM]
Cc1cc2cc(CN(Cc3ccc4c(c3)OCO4)Cc3nnnn3C3CCCC3)c(=O)[nH]c2cc1C,11.3,-3.1%,16.7%,-3.9,nt,-7.7%[59 µM]
COc1ccccc1OCCn1c(=S)[nH]c2ccccc21,-0.6,?,0.6%,-11.1,0.9%,8.91µM*
COc1ccc(N2CCN(C(=O)c3ccc4c(=O)n(CCc5ccc(OC)c(OC)c5)c(=O)[nH]c4c3)CC2)cc1,-1.3,-5.3%,10.0%,-2.3,3.4%,?
O=C(Nc1ccc(C(=O)N2CCOCC2)cc1)c1ccccc1,3.4,-1.4%,61.9%,9.3,nt,nt
CCCC(=O)NC(c1cccs1)c1cc(Cl)c2cccnc2c1O (stereo not drawn),-70.5*,-16.6%,45.4%,?,-4.4%,0.6%
O=C(CCSc1ccccn1)c1ccccc1,3.4,13.9%,37.7%,7.8,-3.8%,?
CCCCn1c(SCC(=O)NCc2ccco2)nc2ccccc2c1=O,-0.1,-19.5%,23.8%,-1.2,-2.2%,-67.9%
Cc1ccc(NN=C2c3ccccc3-c3ccccc32)cc1,-21.1,56.2µM*,?,-19.9,?,8.91µM*
O=[N+]([O-])c1ccc(O)c(Nc2c([N+](=O)[O-])ccc3nonc23)c1,-22.8,?,-24.2%[57 µM],0.5,50.1µM*,50.1µM*
O=C(COc1ccc(Cl)cc1)Nc1c(-c2cccs2)nc2ccccn12,2.5,-14.1%,40.1%,-0.4,-7.2%,-11.3%
COc1ccc(C(C)=O)cc1COC(=O)c1cc2ccccc2cc1O,8.4,-18.7%,-13.0%,5.5,-2.3%,44.7µM*
CCc1ccc(CNC(=O)C2CCN(c3nc4ccccc4nc3C(F)(F)F)CC2)cc1,nt,-6.8%,10.3%,nt,-0.2%,1.1%[59 µM]
COc1ccc(NC(=O)c2nc[nH]c2C(=O)Nc2ccccc2C)cc1,9.1,-18.3%,44.7%,4.8,-8.7%,-1.8%
COc1ccccc1/C=C1\SC(=S)N(Nc2nc(C)cc(C)n2)C1=O,-11.2,-26.5%,27.4%,-8.4,1.7%,?
Cc1c(Cl)cccc1NS(=O)(=O)c1ccc(-c2cnc(C3CC3)o2)cc1,nt,-17.9%,25.3%,nt,-27.3%,-1.5%[59 µM]
C=CCn1cc(/C=C/c2cc[n+](C)cc2)c2ccccc21,nt,-12.2%,-5.1%,5.2,50.1µM*,50.1µM*
COCCN(C(=O)c1csnn1)C(C(=O)NC1CCCC1)c1ccccc1F (stereo not drawn),0.9,6.3%,-11.9%,-1.6,5.6%,-1.8%
